# This is part of a sample that, as a whole, favours compounds with a hit. Of some 79,000 tested, about 15% had one in any assay. Values without a mark were called inactive. Active and inactive are the calls of the source. No stated cut-off is given here; in the data, active means growth inhibition above about 70%; inactive means the rest.
# Tests used:
# [1] = NCI Yeast Anticancer Drug Screen. Data for the rad50 strain (AID 155);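 further: 0% = growth of vehicle-only cultures of the same strain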; details: S. cerevisiae rad50 strain growth inhibition; at 50.0 µM; stronger effect = higher value
# Method in brief: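 Vehicle-treated cultures provide the reference for the growth inhibition reported for compound-exposed, repair-deficient yeast.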
# [2] = NCI Yeast Anticancer Drug Screen. Data for the mec2-1 strain (AID 157); details: S. cerevisiae mec2-1 strain, at 50.0 µM, stronger effect = higher value
# Method in brief: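 Readout is yeast growth inhibition, normalised to vehicle-treated controls, in the mec2-1 strain exposed to compound.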
# [3] = NCI Yeast Anticancer Drug Screen. Data for the sgs1 mgt1 strain (AID 161);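 further: 0% = growth of cultures given vehicle only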; details: S. cerevisiae sgs1 mgt1 strain, at 50.0 µM, stronger effect = higher value
# Method in brief: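 Percent growth inhibition was derived by comparing compound-exposed mutant yeast with vehicle-exposed cultures. The strain carries alterations in DNA damage repair.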
# [4] = NCI Yeast Anticancer Drug Screen. Data for the cln2 rad14 strain (AID 165);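 further: 0% = growth equal to vehicle treated cultures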; details: S. cerevisiae cln2 rad14 strain, at 50.0 µM, stronger effect = higher value
# Method in brief: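 Relative to vehicle controls, growth inhibition of compound-treated cln2 rad14 yeast was recorded.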
# [5] = NCI Yeast Anticancer Drug Screen. Data for the bub3 strain (AID 167); details: S. cerevisiae bub3 mutant strain, at 50.0 µM, stronger effect = higher value
# Method in brief: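 Mutant yeast screening strain plus compound; vehicle-treated cultures serve as the 0% inhibition reference.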
# [6] = NCI Yeast Anticancer Drug Screen. Data for the mlh1 rad18 strain (AID 175); details: S. cerevisiae mlh1 rad18 strain growth inhibition; at 50.0 µM; stronger effect = higher value
# Method in brief: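 Test agents were incubated with a yeast strain of defined genotype (DNA damage repair defect). Inhibition of growth was derived by comparison with vehicle-exposed cultures.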
Compound,growth inhibition [1] [%],growth inhibition [2] [%],growth inhibition [3],growth inhibition [4] [%],growth inhibition [5],growth inhibition [6] [%]
Cc1ccc(Cl)cc1NS(=O)(=O)c1ccccc1,-4.35,-31.1,-2.8%,-14.3,-22.8%,5.55
CCOc1c(N=Nc2ccccc2C)c(-c2ccccc2)nn1C(N)=S,8.25,6.85,5.4%,25.4,-3.5%,8.25
CN(C)c1ccc(C2N(C)CCN2C)cc1,-10.4,6.85,9.85%,-1.8,-7.5%,-12.8
COc1ccccc1C(CC(=O)c1ccccc1)Sc1ccccc1N (stereo not given),26.9,33.9,38.8%,4.1,26.4%,12.3
Nc1nc(-c2cccc([N+](=O)[O-])c2)c(N=Nc2ccc(Br)cc2)s1,10.3,12.4,23.1%,15.8,-3.25%,5.95
Cc1cc2c(cc1C)NC(C)CC(=O)N2 (stereo not given),5.8,-13.1,4.2%,14.1,-0.2%,21.7
OC1[C@H](O)CN(OCc2ccccc2)C[C@@H]1O (stereo not given in full),-13.9,-2.4,-15.1%,-20.4,7.85%,-18.4
Cc1cc([N+](=O)[O-])ccc1NC(=O)C(Br)C(Br)C(=O)O (stereo not given),31.1,64.5,75.9% (active),15.8,75.8% (active),49.1
[N-]=[N+]=NC12CC3C4CC5CC3C(C1)C(C5)C4C2,10.3,0.6,-6.65%,10.2,-6.15%,-8.45
CC(C)CCNCC(C)(C)OC(=O)c1ccc([N+](=O)[O-])cc1,34.6,19.2,51.9%,31.3,30.4%,33.2
Cc1ccc(C(=O)/C=C\C=C\c2ccccc2)cc1,16.6,27.7,41.6%,-3.7,50.6%,19.8
CC1=C(CCCO)/C(=N\O)CCC1,3.75,-1.75,-3%,-30.4,17.5%,-28
CC1(C)CC(=O)C(CC2=C(N)CC(C)(C)CC2=O)=C(N)C1,1.8,5.8,9.9%,-13.3,10.6%,31.7
CCCCNC(=O)c1cc(S(=O)(=O)n2cc[nH]c2=O)c(SC)cc1Cl,4.1,2.7,15.8%,-2.75,-5.05%,31.2
O=c1ccc2c(O)cc(O)cc2o1,-8.9,-5.9,-13.7%,5.05,8.35%,-8.5
O=C1OC(c2ccccc2)=N/C1=C/c1c(-c2ccccc2)c(-c2ccccc2)c2n1CCC2,21.9,9.75,3.05%,25.5,-4.45%,18.6
CCCCCC(Cl)(CC)CCCCC,-23.4,-0.6,-16.6%,-39.7,1.45%,-8.85
[Cl][Pt+2][Cl].[NH-]CC1([NH-])CCCCC1,-10.2,14.1,-19.6%,-2.8,-5.6%,-31.9
O=c1[nH]c2c(c(=O)[nH]1)SSC2,-24.4,-12.8,-39.4%,-7.7,-28.4%,-10.1
O=C1CCC23CC(C=CC=C12)n1c(=O)n(-c2ccccc2)c(=O)n13 (stereo not given),13.2,-1.55,4.1%,21.1,-14.7%,16.7

# — PubChem BioAssay (NCI)
